Data from PubChem BioAssay (NCATS).
Results filed as inconclusive are left out. Active and inactive are the calls of the source. Unless noted, the call rests on the fitted dose curve; in most records, active means well fitted curve in the direction sought with a large enough effect; inconclusive means small, poorly fitted or top-dose-only effect, or another doubt; inactive means no such curve, though single readings can be large; an effect the other way counts as inactive or inconclusive.

Key:
[1] = Confirmation and Secondary Assay for Modulators of Hemoglobin Beta Chain Splicing at IVS2 705 locus (AID 930);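 further: HeLa cells stably expressing the EGFP-705 splicing reporter; GFP fluorescence per well restored by corrected splicing of the IVS2-705 intron in EGFP; % of control where 0% means no effect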
Procedure, shortened: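 Splice-correction reporter: EGFP cDNA split by beta-globin intron 2 bearing the 705 mutation, stably in HeLa. Compound incubation 2 days, 37C; fluorescent objects 5-250 µm summed per well.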

[2] = biological target: Glutathione peroxidase 1 (Homo sapiens) (UniProt P07203); experiment: Primary qHTS Assay for Inhibitors of Recombinant Selenoprotein Glutathione Peroxidase 1 (GPX1) (AID 1845191); details: outcome: dose series up to 48.8 µM unless noted; further: on the % scale 0 is the no-effect control and ±100 the full control effect; nearly all actives have a fitted effect of over 65% in size
Sequence of Glutathione peroxidase 1 (Homo sapiens) (P07203 whole entry, looked up): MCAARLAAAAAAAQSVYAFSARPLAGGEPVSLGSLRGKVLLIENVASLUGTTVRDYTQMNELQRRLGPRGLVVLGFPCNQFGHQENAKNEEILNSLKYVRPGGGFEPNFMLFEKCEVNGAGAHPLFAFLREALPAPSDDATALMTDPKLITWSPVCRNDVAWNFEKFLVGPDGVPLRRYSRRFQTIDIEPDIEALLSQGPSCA
Procedure, shortened: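 10 nM GPX1 + cpd, 30 min RT; start w/ 1 mM GSH, 0.5 mM cumene hydroperoxide, 0.5 mM NADPH, 100 nM GR, 0.01% BSA; buffer 50 mM Tris-HCl pH 7.5, 2 mM EDTA, 150 mM NaCl; Fl 340/450, 0 & 15 min.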

[3] = biological target: Phospholipid hydroperoxide glutathione peroxidase GPX4 (Homo sapiens) (UniProt P36969); experiment: Primary qHTS Assay for Inhibitors of Recombinant Selenoprotein Glutathione Peroxidase 4 (GPX4) (AID 1845192); details: outcome: dose series up to 50 µM unless noted; further: nearly all actives have a fitted effect of over 65% in size
Sequence of Phospholipid hydroperoxide glutathione peroxidase GPX4 (Homo sapiens) (P36969 whole entry, looked up): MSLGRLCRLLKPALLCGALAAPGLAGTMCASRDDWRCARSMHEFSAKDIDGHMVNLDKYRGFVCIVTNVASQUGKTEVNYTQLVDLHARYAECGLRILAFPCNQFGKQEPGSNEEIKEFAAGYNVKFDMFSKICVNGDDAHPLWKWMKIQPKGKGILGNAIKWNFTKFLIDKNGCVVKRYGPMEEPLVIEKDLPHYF
Procedure, shortened: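 NADPH consumption, followed by fluorescence at 340/450 nm between 0 and 15 min, reports GPX4 activity via coupled glutathione reductase (100 nM). Enzyme 200 nM was pre-exposed to compound 30 min; 0.5 mM cumene hydroperoxide and 1 mM GSH served as substrates.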

[4] = qHTS profiling of the MIPE4 collection as inhibitors of Plasmodium falciparum (3D7) proliferation (AID 743344; call rule not given here;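 further: scaled between DMSO vehicle wells and 0.29 µM artemisinin as full inhibition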); details: P. falciparum 3D7 in erythrocytes, SYBR Green DNA fluorescence, 72 h; at 5.51 µM (top of the series) unless noted
Procedure, shortened: (§1)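 Erythrocytes infected with P. falciparum (0.3% parasitemia, 2.5% hematocrit) incubated with compounds 72 h at 37 C, 5% CO2. Lysis with saponin/Triton buffer containing SYBR Green I, overnight at room temperature in the dark; DNA fluorescence (485/535 nm) normalised to 0.29 uM artemisinin and DMSO.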

[5] = qHTS profiling of the MIPE4 collection as inhibitors of Plasmodium falciparum (DD2) proliferation (AID 743345; call rule not given here); details: P. falciparum Dd2 in erythrocytes, SYBR Green DNA, 72 h; at 5.51 µM (top of the series) unless noted
Procedure, shortened: as §1

[6] = qHTS profiling of the MIPE4 collection as inhibitors of Plasmodium falciparum (DD2) proliferation (Rep 2) (AID 743346; call rule not given here); details: P. falciparum Dd2 in erythrocytes, SYBR Green DNA, 72 h; at 5.51 µM (top of the series) unless noted
Procedure, shortened: as §1

[7] = qHTS profiling of the MIPE4 collection as inhibitors of Plasmodium falciparum (HB3) proliferation (AID 743347; call rule not given here;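 further: plate controls were DMSO vehicle wells for no effect and artemisinin wells for full effect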); details: P. falciparum HB3 in erythrocytes, SYBR Green DNA, 72 h; at 5.51 µM (top of the series) unless noted
Procedure, shortened: as §1

For `Cc1noc(C)c1-c1cncnc1NC1CC1`, the outcome [1] was “inactive”.

With `CCC(=O)O[C@@H]1CC(=O)O[C@H](C)C/C=C/C=C/[C@@H](O)[C@H](C)C[C@H](CC=O)[C@H](OC2O[C@H](C)[C@@H](O[C@H]3C[C@@](C)(O)[C@@H](OC(=O)CC)[C@H](C)O3)[C@H](N(C)C)[C@H]2O)[C@H]1OC` (stereo partly drawn) the outcome [2] was “inactive” and the outcome [3] was “inactive”.

With `NC[C@@H]1O[C@H](O[C@H]2[C@H](O)[C@H](O[C@H]3[C@@H](O)[C@H](N)C[C@H](N)[C@H]3O[C@H]3O[C@H](CN)[C@H](O)[C@H](O)[C@H]3N)O[C@@H]2CO)[C@@H](N)[C@@H](O)[C@@H]1O` the parasite growth, % of DMSO control [4] was 98.8%, the parasite growth remaining, % of DMSO control (lower = more inhibition) [5] was 101% and the parasite growth, % of control (lower = inhibition) [6] was 77.1%. For the same compound, the growth, % of control [7] was 77.3% and the activity, negative = inhibition [2] was -26.7% [at 4.49 µM] (inactive).

In the case of `c1ncc(-c2ccc3c(c2)OCO3)c(NCCc2cnc[nH]2)n1`, the outcome [1] was “inactive”.

For `CN(C)Cc1ccccc1-c1nccc(NC2CC2)n1`, the outcome [1] was “inactive”.

In the case of `COc1cccc(-c2cncnc2NCCc2cnc[nH]2)c1`, the outcome [1] was “inactive”.

In the case of `CN(C)C(=O)c1ccc(-c2nccc(NCc3cccnc3)n2)cc1`, the outcome [1] was “inactive”.

For `CC(=O)NCCNc1ncnc2ccc(-c3ccc(C(=O)N(C)C)cc3)cc12`, the outcome [1] was “inactive”.
